The whole screen tested about 2,300 compounds, of which about 1,500 (65%) were called active. So high a share suggests a set chosen from earlier hits. These entries were drawn from the full list. Unmarked numbers belong to inactive results. No stated cut-off is given here; in the data, active means inhibition above about 18%; inactive means the rest.

The target of this assay is Heat shock protein HSP 90-alpha (Homo sapiens) (UniProt P07900). The assay can be described thus: inhibitors of HSP90 chaperone activity – cell lysate, luminescence, confirmation (AID 1846).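 Further: 0% = vehicle wells and 100% = reference inhibitor wells.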 The conditions noted are these: rabbit reticulocyte lysate, luciferase refolding luminescence, 3 h; at 5.9 µM; hits give high values.
Take `COc1cccc(-c2nc3ccc(N4CCN(C)CC4)cc3[nH]2)c1`: the inhibition – broadly, how much of the control response was suppressed – was 69.3% (active).

As for `O=c1c2ccccc2nc(/C=C/c2ccco2)n1-c1ccccc1O`, the inhibition was 9.67%.

Values taken from PubChem BioAssay AID1846 (The Scripps Research Institute Molecular Screening Center, 2009).
